Six molecules from PubChem BioAssay (NCI) can be followed below.

Molecules are shown by their SMILES. The panel holds about 79,000 compounds, 15% with a hit somewhere; the sample as a whole holds those more often. Unmarked numbers belong to inactive results. Activity calls are given as the source filed them. No stated cut-off is given here; in the data, active means growth inhibition above about 70%; inactive means the rest.

Experiment [1] is described as follows: NCI Yeast Anticancer Drug Screen. Data for the rad50 strain (AID 155).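 Further: 0% = growth of vehicle-only cultures of the same strain.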 To be noted: S. cerevisiae rad50 strain growth inhibition, stronger effect = higher value. The gist of the method: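 Relative growth inhibition (compound vs vehicle) was measured in yeast with a defined repair-gene alteration.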
Experiment [2] can be described thus: NCI Yeast Anticancer Drug Screen. Data for the mec2-1 strain (AID 157). Particulars: S. cerevisiae mec2-1 strain, stronger effect = higher value. The method in brief: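 Growth inhibition is read against vehicle-treated controls after compound exposure of the mec2-1 yeast strain, which is defective in DNA damage repair or cell cycle control.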
Experiment [3] is described as follows: NCI Yeast Anticancer Drug Screen. Data for the sgs1 mgt1 strain (AID 161).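 Further: 0% = growth of cultures given vehicle only.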 Particulars: S. cerevisiae sgs1 mgt1 strain, stronger effect = higher value. The gist of the method: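 This yeast growth screen uses a strain with defined DNA-repair lesions; compound-treated growth is compared with vehicle-treated growth.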
The nature of experiment [4]: NCI Yeast Anticancer Drug Screen. Data for the cln2 rad14 strain (AID 165).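 Further: 0% = growth equal to vehicle treated cultures.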 Particulars: S. cerevisiae cln2 rad14 strain, stronger effect = higher value. The gist of the method:
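Growth inhibition, relative to vehicle-treated controls, is the read-out. The test organism is a yeast strain with defined genetic alterations, cln2 rad14.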

A short description of experiment [5]: NCI Yeast Anticancer Drug Screen. Data for the bub3 strain (AID 167). To be noted: S. cerevisiae bub3 mutant strain, stronger effect = higher value. The method in brief: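 Screening used yeast with an engineered genetic alteration affecting cell cycle control. Compound-exposed cultures were compared with vehicle cultures, and reduced growth was taken as inhibition.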

Experiment [6] is described as follows: NCI Yeast Anticancer Drug Screen. Data for the mlh1 rad18 strain (AID 175). To be noted: S. cerevisiae mlh1 rad18 strain growth inhibition, stronger effect = higher value. The gist of the method:
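Cells of a genetically altered yeast strain, deficient in DNA damage repair, were treated with compound. Their growth was then compared with that of vehicle-treated cultures to give inhibition.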

The mark [7] stands for this setting: at 5.0 µM (retest, dose inferred, filed as 0.5).
The mark [8] stands for this setting: at 50.0 µM (retest, dose inferred, filed as 5.0).

Consider `O=C1CSC(=S)N1c1ccc(F)cc1F`, for which the growth inhibition was 8% in experiment [1] (setting [7]); 86% (active) in experiment [1] (setting [8]); 89.8% (active) in experiment [1] (at 50.0 µM); -2% in experiment [2] (setting [7]); 82% (active) in experiment [2] (setting [8]); 22.6% in experiment [2] (at 50.0 µM). The growth inhibition in experiment [3] (setting [7]) was 10%; in experiment [3] (setting [8]), 78% (active); in experiment [3] (at 50.0 µM), 65.2%; in experiment [4] (setting [7]) it was -3%; in experiment [4] (setting [8]) it was 16%; in experiment [4] (at 50.0 µM), -9%. Moreover, the growth inhibition in experiment [5] (setting [7]) is -3%; in experiment [5] (setting [8]), 84% (active); in experiment [5] (at 50.0 µM) it was 83.8% (active); in experiment [6] (setting [7]), 3%; in experiment [6] (setting [8]), 89% (active); in experiment [6] (at 50.0 µM) it was 70.2% (active).
For the molecule `Cc1cc(O)c(/C=N/C(=S)Nc2ccc(S(N)(=O)=O)cc2)c(=O)o1`, the growth inhibition in experiment [1] (setting [7]) was 17%; in experiment [1] (setting [8]) it was 42%; in experiment [1] (at 50.0 µM), -24.4%; in experiment [2] (setting [7]), 13%; in experiment [2] (setting [8]) it was 32%; in experiment [2] (at 50.0 µM) it was 4.9%. Also, the growth inhibition in experiment [3] (setting [7]) was 19%; in experiment [3] (setting [8]) it was 57%; in experiment [3] (at 50.0 µM) it was -10.2%; in experiment [4] (setting [7]), 8%; in experiment [4] (setting [8]) it was 39%; in experiment [4] (at 50.0 µM), -6.55%. For the same molecule, the growth inhibition was 31% in experiment [5] (setting [7]); 56% in experiment [5] (setting [8]); 1.45% in experiment [5] (at 50.0 µM); 9% in experiment [6] (setting [7]); 44% in experiment [6] (setting [8]); -33.1% in experiment [6] (at 50.0 µM).
`CCOC(=O)OC(=S)N(C1CCCCC1)C1CCCCC1`: the growth inhibition is 4% in experiment [1] (setting [7]); 58% in experiment [1] (setting [8]); 50.5% in experiment [1] (at 50.0 µM); 0% in experiment [2] (setting [7]); 90% (active) in experiment [2] (setting [8]); 16.6% in experiment [2] (at 50.0 µM). Further, the growth inhibition was 5% in experiment [3] (setting [7]); 76% (active) in experiment [3] (setting [8]); 50.8% in experiment [3] (at 50.0 µM); 5% in experiment [4] (setting [7]); 58% in experiment [4] (setting [8]); 41.4% in experiment [4] (at 50.0 µM). Further, the growth inhibition in experiment [5] (setting [7]) is -1%; in experiment [5] (setting [8]), 77% (active); in experiment [5] (at 50.0 µM) it was 61.9%; in experiment [6] (setting [7]), 1%; in experiment [6] (setting [8]) it was 85% (active); in experiment [6] (at 50.0 µM), 60.8%.
On to `O=C(CC(O)(c1ccccc1)c1ccc(Cl)cc1)NC(=O)c1ccccc1O` (stereo not drawn), for which the growth inhibition in experiment [1] (setting [7]) was 45%; in experiment [1] (setting [8]), 93% (active); in experiment [1] (at 50.0 µM), 85% (active); in experiment [2] (setting [7]), 40%; in experiment [2] (setting [8]), 98% (active); in experiment [2] (at 50.0 µM), 89% (active). In addition, the growth inhibition was 48% in experiment [3] (setting [7]); 97% (active) in experiment [3] (setting [8]); 91.6% (active) in experiment [3] (at 50.0 µM); 42% in experiment [4] (setting [7]); 99% (active) in experiment [4] (setting [8]); 89% (active) in experiment [4] (at 50.0 µM). Also, the growth inhibition is 50% in experiment [5] (setting [7]); 99% (active) in experiment [5] (setting [8]); 86.8% (active) in experiment [5] (at 50.0 µM); 53% in experiment [6] (setting [7]); 97% (active) in experiment [6] (setting [8]); 86.8% (active) in experiment [6] (at 50.0 µM).
For the molecule `CC(C)(C)c1ccc(Sc2ncnc3ccccc23)cc1`, the growth inhibition in experiment [1] (setting [7]) is 4%; in experiment [1] (setting [8]) it was 78% (active); in experiment [1] (at 50.0 µM), 90.8% (active); in experiment [2] (setting [7]), 21%; in experiment [2] (setting [8]), 90% (active); in experiment [2] (at 50.0 µM), 89.3% (active). Besides, the growth inhibition in experiment [3] (setting [7]) was 2%; in experiment [3] (setting [8]), 89% (active); in experiment [3] (at 50.0 µM) it was 89.5% (active); in experiment [4] (setting [7]) it was -1%; in experiment [4] (setting [8]), 81% (active); in experiment [4] (at 50.0 µM), 71.2% (active). Moreover, the growth inhibition in experiment [5] (setting [7]) was 3%; in experiment [5] (setting [8]), 90% (active); in experiment [5] (at 50.0 µM), 92.5% (active); in experiment [6] (setting [7]), -6%; in experiment [6] (setting [8]), 87% (active); in experiment [6] (at 50.0 µM) it was 91.6% (active).
Regarding `O=C1C(=O)C(CCCO)(CCCO)CCCCCCCCC1(CCCO)CCCO`, the growth inhibition in experiment [1] (setting [7]) was -9%; in experiment [1] (setting [8]) it was -3%; in experiment [1] (at 50.0 µM), 31.4%; in experiment [2] (setting [7]) it was 5%; in experiment [2] (setting [8]), -11%; in experiment [2] (at 50.0 µM), -35.1%. The growth inhibition in experiment [3] (setting [7]) is 5%; in experiment [3] (setting [8]), 8%; in experiment [3] (at 50.0 µM), 0%; in experiment [4] (setting [7]) it was 6%; in experiment [4] (setting [8]) it was 19%; in experiment [4] (at 50.0 µM), 63.8%. Further, the growth inhibition is 13% in experiment [5] (setting [7]); -7% in experiment [5] (setting [8]); -6.5% in experiment [5] (at 50.0 µM); -8% in experiment [6] (setting [7]); 0% in experiment [6] (setting [8]); -5.95% in experiment [6] (at 50.0 µM).
